Inconclusive results are not listed. Activity calls are given as the source filed them. Calls come from the whole dose curve; as a rule, active = well fitted inhibition curve with a large enough effect; inconclusive = small, poorly fitted or top-dose-only effect; inactive = flat fitted curve, though single readings scatter.
Biological target: Calcium and integrin-binding protein 1 (Homo sapiens) (UniProt Q99828)
Test: Primary qHTS for Identification of Calcium Integrin Binding Protein 1 (CIB1) Competitor (AID 1508620);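 note: GST tagged CIB1 binding a fluorescein labelled alphaIIb integrin peptide tracer; top concentration of the series differs between compounds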
Details: CIB1-GST / FITC-alphaIIb peptide fluorescence polarization; series mostly up to 57.7 µM; activity change, negative = inhibition: at the top concentration
Procedure, shortened: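 Fluorescence polarization competition: GST-tagged CIB1 (1 uM final) preincubated with compound 15 min at room temperature, then FITC-labelled alphaIIb peptide (100 nM final) added. After 15 min at room temperature, polarization read at Ex 480/Em 540.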
% is set by controls: 0 for no effect and ±100 for the full control effect.

Sequence of Calcium and integrin-binding protein 1 (Homo sapiens) (Q99828 whole entry, looked up): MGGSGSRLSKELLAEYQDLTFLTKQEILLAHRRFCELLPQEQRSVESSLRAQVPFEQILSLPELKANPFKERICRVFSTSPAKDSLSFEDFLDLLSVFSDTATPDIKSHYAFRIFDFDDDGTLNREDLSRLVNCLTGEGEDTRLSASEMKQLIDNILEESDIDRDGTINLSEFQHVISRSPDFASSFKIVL

| SMILES | activity change, negative = inhibition |
| --- | --- |
| C[C@@H]1C[C@@H](O)[C@@]2(CO)C(CO)=CCC[C@@H]2[C@@]12C[C@@H](c1ccoc1)OC2=O | -9.36% (inactive) |
| CC1(C)CC[C@]2(C(=O)O[C@@H]3O[C@H](CO)[C@@H](O)[C@H](O)[C@H]3O)CC[C@]3(C)C(=CCC4[C@@]5(C)CC[C@H](O[C@H]6O[C@H](CO)[C@@H](O)[C@H](O[C@@H]7O[C@H](CO)[C@@H](O)[C@H](O)[C@H]7O)[C@H]6O)C(C)(C)C5CC[C@]43C)[C@@H]2C1 (some centres not stated) | 3.2% [at 30.2 µM] (inactive) |
| C=C1[C@@H]2CC[C@@]3(C)[C@H](c4ccoc4)OC(=O)C[C@]13O[C@H]1CC(=O)C(C)(C)[C@H](C(O)C(=O)OC)[C@]12C (some centres not stated) | 5.16% (inactive) |
| COc1cc(/C=C/C(=O)OC[C@H]2O[C@@H](OC3CC(C)=C(C(=O)O)C(C)(C)C3)[C@H](O)[C@@H](O)[C@@H]2O)cc(OC)c1O (some centres not stated) | 1.28% (inactive) |
| C=C1CC/C=C(/C(=O)O)CCC2C1CC2(C)C (configuration not stated) | 2.89% [at 114 µM] (inactive) |
| CC(C)C1CCC(CO)=CC1/C=C(\CO)C(=O)OCC1(O)CCC(C(C)C)C2C=C(C(=O)O)COC(=O)C21 (configuration not stated) | 1.89% (inactive) |
| CC(=O)c1c(C)cccc1O[C@@H]1O[C@H](CO)[C@@H](O)[C@H](O)[C@H]1O | -1.77% (inactive) |
| CCC(C)/C=C(C)/C=C/C1=CC2=C(Cl)C(=O)C(C)(OC(C)=O)C(=O)C2=CN1CCCCC(N)C(=O)O (configuration not stated) | -15.8% (inactive) |
| CC1OC(OC2C(OC(=O)[C@]34CCC(C)(C)C[C@H]3C3=CCC5[C@@]6(C)CC[C@H](OC7OC(C(=O)O)C(O)C(O)C7O)C(C)(C)C6CC[C@@]5(C)[C@]3(C)CC4O)OC(CO)C2O)C(O)C(O)C1OC1OCC(O)C(O)C1O (some centres not stated) | 1.31% [at 30.2 µM] (inactive) |
| C=C1C(OC(C)=O)CCC2(C)CCC(C(C)(C)O)CC12 (configuration not stated) | 1.74% [at 114 µM] (inactive) |
| CC1(C)CCC[C@]2(C)C1CC=C(CO)[C@H]2CC/C(=C/CO)CO (some centres not stated) | -1.94% (inactive) |
| CCC(C)/C=C(C)/C=C/C1=CC2=C(Cl)C(=O)C(C)(OC(C)=O)C(=O)C2=CN1C(CC(=O)O)C(=O)O (configuration not stated) | -20.7% (inactive) |
| CC(=C\C(C)O)/C=C(\C)C(=O)CC1CC(CC(N)=O)CC(=O)O1 (configuration not stated) | -1.84% (inactive) |
| C=C1C(OC(C)=O)CCC2(C)CC3(O)OC(=O)C(C)=C3CC12 (configuration not stated) | 0.402% (inactive) |
| CC(C)(O)C(O)C(=O)OCc1ccc(O[C@@H]2O[C@H](CO)[C@@H](O)[C@H](O)[C@H]2O)cc1 (some centres not stated) | 3.26% (inactive) |

Tested on: not listed separately
Test: Primary qHTS for inhibitors of nuclear receptor binding SET domain protein 2 (NSD2) in an isogenic RCH-ACV NSD2 p.E1099K mutant (9B) (AID 1645876); note: nearly all actives have a fitted effect of over 70% in size
Details: RCH-ACV (leukaemia line) NSD2 E1099K (9B) viability, CellTiter-Glo, 72 h; series mostly up to 44.9 µM; activity change, negative = viability loss: at the top concentration

| SMILES | activity change, negative = viability loss | outcome |
| --- | --- | --- |
| CC(=O)O[C@H]1[C@H](OC(=O)C(C)C)[C@]2(C)OC3(CC[C@]2(C)[C@H]2CCC[C@]4(CO4)[C@]12C)COC(=O)C3 (some centres not stated) | -12.7% [at 17.3 µM] (inactive) | – |
| CC1=CC(=O)CC(C)(C)C1/C=C/C(C)OC1OC(COC2OCC(O)C(O)C2O)C(O)C(O)C1O (configuration not stated) | -10% [at 17.3 µM] (inactive) | – |
| C=C1[C@H](OC(C)=O)[C@H]2[C@@H](OC(=O)c3ccccc3)[C@@H](C)C[C@]2(O)[C@@H](OC(C)=O)[C@H](C)/C=C/C(C)(C)C(=O)[C@H](OC(C)=O)[C@H]1OC(C)=O | -7.57% [at 17.3 µM] (inactive) | – |
| CC1CCC2C(C)(C)[C@H](O)CC[C@]2(C)C12Cc1c(O)cc3c(c1O2)CN(C(CCC(=O)O)C(=O)O)C3=O (some centres not stated) | 2.82% [at 17.3 µM] (inactive) | – |
| CC(=O)OC1CC(C(C)(C)O)OC2CCC3(C)OC4=C(C(=O)C=C5C(C)C(OC(C)=O)C6(C)C(C)OC546)C(O)C3C12C (configuration not stated) | -12.5% [at 17.3 µM] (inactive) | – |
| COC(=O)C1=C[C@@H](O)[C@@H](O)[C@H](O[C@@H]2O[C@H](CO)[C@@H](O)[C@H](O)[C@H]2OC(=O)/C=C/c2ccccc2)C1 | -3.33% [at 17.3 µM] (inactive) | – |
| O=C(O)CCc1cccc(O)c1O[C@@H]1O[C@H](CO)[C@@H](O)[C@H](O)[C@H]1O | -0.912% (inactive) | – |
| CC(C)C1C(OC(=O)/C=C/c2ccccc2)CC2(C)OC2CCC2(C)OC2C1O (configuration not stated) | -18% (inactive) | – |
| C=C1[C@H](OC(C)=O)[C@H]2[C@@H](OC(C)=O)C(C)C[C@]2(OC(C)=O)C(=O)[C@H](C)/C=C/C(C)(C)C(=O)[C@H](OC(=O)C(C)C)[C@H]1OC(C)=O (some centres not stated) | -14.5% [at 17.3 µM] (inactive) | – |
| COc1cc(/C=C/C(=O)O[C@H]2[C@H](O)[C@@H](CO)O[C@@]2(CO)O[C@H]2O[C@H](CO)[C@@H](O)[C@H](O)[C@H]2O)cc(OC)c1O | – | inactive [at 17.3 µM] |
| CCCCCOC(=O)Nc1nc(=O)n(C2O[C@H](C)[C@@H](O)[C@H]2O)cc1F (some centres not stated) | -0.689% (inactive) | – |
| COc1cc(C2Oc3c(OC)cc(CCCO)cc3C2CO)ccc1O (configuration not stated) | -4.28% (inactive) | – |
